# Active and inactive are the calls of the source. The calls were made as follows: active = hit-call score of the fitted dose curve at least 0.9, where 1 is the maximum; inactive = score below 0.9.
# Experiment: ATG_M_19_CIS: Attagene CIS-FACTORIAL HepG2 Assay for M19 Transcription Factor (Internal Marker) (AID 2282939)
# Details: HepG2 Attagene CIS-FACTORIAL M19 internal marker reporter; actives raise or lower the signal
# Protocol: ATG_CIS is a cell-based, multiplexed-readout assay that uses HepG2, a human liver cell line, with measurements taken at 24 hours after chemical dosing in a 24-well plate.ATG_M_19_CIS is one of 52 assay component(s) measured or calculated from the ATG_CIS assay. It is designed to make measurements of mRNA induction, a form of inducible reporter, as detected with fluorescence intensity signals by Reverse transcription polymerase chain reaction (RT-PCR) and Capillary electrophoresis technology.Data from the assay component ATG_M_19_CIS was analyzed into 1 assay endpoint. This assay endpoint, ATG_M_19_CIS, was analyzed with bidirectional fitting relative to DMSO as the negative control and baseline of activity. Using a type of inducible reporter, measures of mRNA for gain or loss-of-signal activity can be used to understand the background control at the transcription factor-level as they relate to the gene . Furthermore, this assay endpoint can be referred to as a secondary readout, because this assay has produced multiple assay endpoints where this one serves a background control function. To generalize the intended target to other relatable targets, this assay endpoint is annotated to the background measurement intended target family, where the subfamily is internal marker.
# Human liver HepG2 cells are transiently transfected with multiple reporter transcription units (MRTUs) in 6-well plates using FuGene 6 reagent (Roche; 3 ml FuGene/1 mg DNA). The MRTU constructs are regulated by a cis-regulating element (promoter). […] A major difference between the CIS and TRANS system is that in CIS activities of endogenous TFs are measured, whereas the TRANS assay evaluates changes in activities of exogenous, chimeric NR-Gal4 proteins. […] At the end of 24 hour incubation, total RNA was isolated using TriZol reagent (Invitrogen). The isolated RNA is then reverse-transcribed using oligo(dT) primer and Mo-MLV reverse transcriptase (Invitrogen) with DNAse I (Ambion) treatment for 30 min. The one-tenth of the produced cDNA was amplified by PCR using Taq DNA polymerase (Invitrogen) and two reporter sequence-specific primers. The PCR products were fluorescently labeled by primer extension with 6-arboxyfluorescein (6-FAM) 5'-labeled reporter sequence-specific primer (2 min at 95 C, 20 s at 68 C and 10 min at 72 C) and these products were digested with 5U of HpaI (New England Biolabs) for 2h at 37 C. The fragments were purified using Qiaquick PCR columns (Qiagen), analyzed on an ABI 3130xL genetic analyzer (Applied Biosystems) with peak positions identified by using a set of X-rhodamine (ROX)-labeled MapMarker1000 molecular weight standards (BioVentures). The raw capillary electrophoresis data was processed using Attagraph software (Attagene).
Compound,outcome,AC50
CC(O)CC(C)(C)O (stereo not given),inactive,
c1ccc2n[nH]nc2c1,inactive,
CN(C[C@@H](CC[N+]12CCC(C3CCCCC3)(CC1)CC2)c1ccc(Cl)c(Cl)c1)C(=O)c1cc(C(F)(F)F)cc(C(F)(F)F)c1,inactive,
CCN(Cc1cccc(S(=O)(=O)O)c1)c1ccc(C(=C2C=CC(=[N+](CC)Cc3cccc(S(=O)(=O)O)c3)C=C2)c2ccccc2S(=O)(=O)[O-])cc1,inactive,
CCO[Si](CCCNC(N)=O)(OCC)OCC,inactive,
CCCCCCCC[Si](OCC)(OCC)OCC,inactive,
C[C@]12CC[C@@H]3c4ccc(O)cc4CC[C@H]3[C@@H]1CCC2=O,inactive,
CCCCCCCCOc1ccc(C(=O)c2ccccc2)c(O)c1,inactive,
O=CCCCC=O,inactive,
CCCCOC(=O)c1ccc(O)cc1,inactive,
O=C(O)Cn1c(=O)n(Cc2ccc(Br)cc2F)c(=O)c2ccc(Cl)cc21,inactive,
Clc1ccccc1C(c1ccccc1)(c1ccccc1)n1ccnc1,inactive,
C[C@]12CC[C@@H]3c4ccc(O)cc4CC[C@H]3[C@@H]1CC[C@H]2O,inactive,
Oc1ccc2ccccc2c1,inactive,
c1ccc(C[n+]2cccc3ccccc32)cc1,inactive,
Cc1c2ccccc2c(C)c2c1ccc1ccccc12,,33.4 µM (active)
CN(C)C(=O)C1(N2CCCCC2)CCN(CC[C@@]2(c3ccc(Cl)c(Cl)c3)CN(C(=O)c3ccccc3)CCO2)CC1,inactive,
Cc1cc2c(cc1C(F)(F)F)N(C(=O)Nc1ccc(Oc3cccnc3C)nc1)CC2,inactive,
CC1(C)NC(=O)N(c2ccc([N+](=O)[O-])c(C(F)(F)F)c2)C1=O,inactive,
c1ccc2ccccc2c1,inactive,

Compound,outcome,AC50
O=C(Nc1ccc(Cl)cc1)Nc1ccc(Cl)c(Cl)c1,inactive,
OCCO,inactive,
COc1cccc([C@H](O)C2CCN(CCc3ccc(F)cc3)CC2)c1OC,inactive,
CC(C)(c1cc(Br)c(O)c(Br)c1)c1cc(Br)c(O)c(Br)c1,inactive,
CCN(Cc1cccnc1)C(=O)c1cccc(Cl)c1[C@]1(C)C(=O)N(Cc2ccc(OC)cc2OC)c2ccc(Cl)cc21,inactive,
Cc1ncc(CO)c(CO)c1O,inactive,
CCCCCCCCCC(=O)O,inactive,
CC(C)(C)c1cc(/C=C2\SC(N)=NC2=O)cc(C(C)(C)C)c1O,inactive,
Cc1ccc(C(C)C)cc1,inactive,
COc1ccc2cc(S(=O)(=O)N[C@H](CC(=O)N[C@H](Cc3ccc(CN4[C@H](C)CCC[C@@H]4C)cc3)C(=O)N(C)C(C)C)c3ccc4c(c3)OCO4)ccc2c1,inactive,
OC12N=C(c3ccccc3)SC1Cc1cc(Cl)ccc12 (stereo not given),inactive,
O=C(O)c1ccccc1C(=O)OCc1ccccc1,inactive,
Oc1ccccc1,inactive,
O=C(O)c1ccccc1-n1cc(C(=O)O)c(=O)c2cc(Nc3c(F)cc(F)cc3Cl)c(Cl)cc21,inactive,
CCCCCCCCCCCCO,inactive,
CCCCCCCCCCCO,inactive,
CC(C)(C)c1csc(-c2cc3cc(OCc4ccccc4CC(=O)O)ccc3o2)n1,inactive,
O=C=NCCCCCCN=C=O,inactive,
CC1=CC(=O)/C(=C(/C)O)C(=O)O1,inactive,
CCCCCCCCOC(=O)c1cc(O)c(O)c(O)c1,inactive,

# Reference: PubChem BioAssay (EPA / NIEHS)
